# In PubChem BioAssay AID488821 (National Center for Advancing Translational Sciences (NCATS), 2010):
# Records with an inconclusive call do not appear. Where a call stands in place of a potency, no number is given. Activity calls are given as the source filed them. Calls come from the whole dose curve; as a rule, active = well fitted inhibition curve with a large enough effect; inconclusive = small, poorly fitted or top-dose-only effect, or effect the other way; inactive = flat fitted curve, though single readings scatter.
# Assay: Counterscreen Assay for Enhancers of SMN2 Splice Variant Expression: Modulation of SMN1 Expression for Further Probe SAR
# Details: HEK293 SMN1-luciferase reporter, luminescence, 30-36 h; series mostly up to 46.1 µM
# Text: NIH Chemical Genomics Center [NCGC] NIH Molecular Libraries Probe Production centers Network [MLPCN] MLPCN Grant: R03 MH084179-01 Assay Submitter (PI): Elliot Androphy NCGC Assay Overview: Spinal muscular atrophy (SMA) is caused by insufficient levels of the survival motor neuron protein SMN. The SMN locus on chromosome 5q13 contains two inverted copies of SMN called SMN1 and SMN2 which are 99% identical at the amino acid level. SMN1 is a fully functional protein and SMN2 skips exon 7 90% of the time. Skipping of exon 7 produces non-functional protein product. 10% of the SMN2 protein includes exon 7 and is fully functional. In the SMA disease state, mutations in the SMN1 locus are the cause of the disease state. Because only 10% of SMN2 is of the fully functional form, it is not sufficient to overcome the deficiency produced by the loss of the SMN1 product. A therapy that either increases the amount of SMN2 product made increases the inclusion of exon 7 has been proposed for the treatment of SMA. We have designed an assay to identify small molecules that can increase the amount of functional SMN2 product by appending a luciferase reporter gene after the native SMN2 gene, such that inclusion of exon 7 in the expressed product places the luciferase sequence in frame, thus generating functional luciferase enzyme. As a counterscreen for nonspecific modulators of expression, we have run compounds through a similar assay that measures expression of an SMN1-luciferase chimera.
# NCGC Assay Protocol Summary: This screen utilizes a luciferase reporter gene assay, combining the promoter with the major portion of the native SMN1 cDNA (exons 1 -7, intron 8 , exon 8 fused to luciferase) stably expressed in HEK293 cells. Compounds that increase luciferase signal presumably enhance expression of the functional SMN1 splice variant. Passaging media contained DMEM w/ glutamax (+phenol red) 10% FCS, 1x pen/strep, 200 ug/ml hygro, 1x sodium pyruvate. Assay media contained DMEM w/ glutamax (-phenol red) 10% FCS, 1x pen strep, 1x pyruvate Sequence, Parameter, Value, Description (1) Cells, 5 uL, 2000 cells/well, 1536 TC treated White solid bottom plate (2) Time, 10-12 hours, 37C 5% CO2 (3) Compound, 23 nl, MLSMR Library (4) Control Compound, 23 nL, Sodium butyrate st 4.5mM (final) conc (5) Time, 30-36 hours, 37C 5% CO2 (6) Reagent, 3 ul, One Glo (TM) from Promega (7) Time, 5-15 minutes, Room temp (8) Detector, Viewlux: luminescent read, 60 second integration, high speed 2x binning Keywords: Spinal muscular atrophy, SMA, SMN2, high throughput screening, MLSMR, MLPCN, NIH Roadmap, qHTS and NCGC
row,Structure (SMILES),Potency
1,CC(C)Oc1cccc(-c2cnc(N3CCC(C(N)=O)CC3)s2)c1,4.87 µM (active)
2,Nc1nc(N)c2c(OCC3CCN(Cc4ccccc4F)CC3)cccc2n1,19.4 µM (active)
3,NC(=O)C1CCN(c2nc(-c3ccc4c(c3)OCCCO4)cs2)CC1,7.72 µM (active)
4,CN(C)c1cccc(-c2ccnc(N3CCC(C(N)=O)CC3)n2)c1,inactive
5,O=C(NCCCCc1ccccc1)C1CCN(c2nc(-c3ccc(Br)cc3)cs2)CC1,inactive
6,COc1cc(OC)cc(-c2csc(N3CCC(C(N)=O)CC3)n2)c1,inactive
7,O=C(NCc1ccccc1)C1CCN(c2nc(-c3ccc(Br)cc3)cs2)CC1,inactive
8,O=C(C1CCN(c2nc(-c3ccc(Br)cc3)cs2)CC1)N1CCOCC1,inactive
9,NC(=O)C1CCN(c2nc(-c3ccc(C(F)(F)F)cc3)cs2)CC1,inactive
10,CN(C)c1cccc(-c2nccc(N3CCC(C(N)=O)CC3)n2)c1,inactive
11,NC(=O)C1CCN(c2nc(-c3ccc(OCc4ccccc4)cc3)cs2)CC1,inactive
12,NC(=O)C1CCN(c2nccc(Cl)n2)CC1,inactive
13,CC(C)(C)OC(=O)NC1CCN(c2nc(-c3ccc(Br)cc3)cs2)CC1,inactive
14,CN(C)c1cccc(-c2cnc(N3CCC(C(N)=O)CC3)nc2)c1,1.22 µM (active)
15,O=C(c1ccco1)N1CCN(c2nc(-c3ccc(Br)cc3)cs2)CC1,inactive
16,NC(=O)C1CCN(c2nc(-c3cccc(F)c3)cs2)CC1,inactive
17,CN(C)c1cccc(-c2cnc(N3CCC(C(N)=O)CC3)s2)c1,0.772 µM (active)
18,CN(C)c1ccc(-c2csc(N3CCC(C(N)=O)CC3)n2)cc1,inactive
19,Cc1ccc(-c2nnc(N3CCC(C(N)=O)CC3)s2)cc1,6.14 µM (active)
20,Cc1cnc(N2CCC(C(N)=O)CC2)nc1-c1cccc(N(C)C)c1,inactive

row,Structure (SMILES),Potency
1,COc1ccccc1-c1csc(N2CCC(C(N)=O)CC2)n1,inactive
2,NC(=O)C1CCN(c2nc(-c3ccccc3[N+](=O)[O-])cs2)CC1,inactive
3,NC(=O)C1CCN(c2nc(-c3cccc(Br)c3)cs2)CC1,inactive
4,CC(=O)C1CCN(c2ncc(-c3ccc4c(c3)OCCCO4)s2)CC1,4.87 µM (active)
5,NC(=O)C1CCN(c2ncc(Br)cn2)CC1,inactive
6,NC(=O)C1CCN(c2nccc(-c3ccc(Br)cc3)n2)CC1,12.2 µM (active)
7,NC(=O)C1CCN(c2nc(-c3cccc(C(F)(F)F)c3)cs2)CC1,inactive
8,CN(C)c1cccc(-c2nnc(N3CCC(C(N)=O)CC3)s2)c1,6.14 µM (active)
9,N#Cc1cccc(-c2csc(N3CCC(C(N)=O)CC3)n2)c1,inactive
10,NC(=O)N1CCN(c2nc(-c3ccc(Br)cc3)cs2)CC1,inactive
11,N#CC1CCN(c2nc(-c3ccc(Br)cc3)cs2)CC1,inactive
12,NC(=O)C1CCN(c2nnc(-c3ccc4c(c3)OCCCO4)s2)CC1,1.54 µM (active)
13,NC(=O)C1CCN(c2ncc(Br)s2)CC1,inactive
14,CSc1ccc(-c2cnc(N3CCC(C(N)=O)CC3)s2)cc1,0.972 µM (active)
15,CS(=O)(=O)N1CCN(c2nc(-c3ccc(Br)cc3)cs2)CC1,inactive
16,CC(C)Oc1cccc(-c2ccnc(N3CCC(C(N)=O)CC3)n2)c1,9.72 µM (active)
17,NC(=O)C1CCN(c2ncc(-c3ccc4c(c3)OCCCO4)s2)CC1,0.487 µM (active)
18,CC(C)Oc1ccc(-c2csc(N3CCC(C(N)=O)CC3)n2)cc1,inactive
19,O=C(Nc1ccccc1)C1CCN(c2ncc(-c3ccc4c(c3)OCCCO4)s2)CC1,0.487 µM (active)
20,CC(C)(C)c1ccc(-c2csc(N3CCC(C(N)=O)CC3)n2)cc1,inactive
